Assay outcomes as filed in PubChem BioAssay.
D1 potentiator – human D1 dopamine receptor positive modulation; 360,000 tested, 0.036% active; potentiation, % at 10 µM; P21728; HEK293 TREx D1 cells, calcium flux, dopamine EC20 potentiation; in the data active means potentiation above about 30%
Target sequence (P21728 whole entry, looked up): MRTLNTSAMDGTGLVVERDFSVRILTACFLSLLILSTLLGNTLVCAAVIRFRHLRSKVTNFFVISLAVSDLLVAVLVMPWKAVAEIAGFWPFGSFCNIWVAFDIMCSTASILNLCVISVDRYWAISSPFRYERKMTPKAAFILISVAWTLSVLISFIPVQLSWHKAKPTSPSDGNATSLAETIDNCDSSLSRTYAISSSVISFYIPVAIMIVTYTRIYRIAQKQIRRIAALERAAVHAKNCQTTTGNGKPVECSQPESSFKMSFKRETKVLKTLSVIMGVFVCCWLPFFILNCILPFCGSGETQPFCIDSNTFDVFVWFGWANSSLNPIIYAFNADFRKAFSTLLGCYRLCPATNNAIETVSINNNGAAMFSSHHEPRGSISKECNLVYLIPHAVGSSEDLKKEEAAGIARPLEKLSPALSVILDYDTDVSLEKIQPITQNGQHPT
D1 agonist – activates the human D1 dopamine receptor; P21728; HEK293 T-REx D1 cells, calcium flux, agonist mode; activation, % at 2 µM; 360,000 tested, 1% active; AID 504660
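Agonism was scored from calcium flux recorded over 180 s (1 read/s) after pintool compound addition, following a 10-cycle baseline. Cells were inducible force-coupled HEK293 TREx D1, plated overnight at 30 C and loaded with no-wash calcium dye.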
TRHR agonist – activates the human TRH receptor | activation, % at 2 µM | TRHR cells, calcium flux fluo-8, FDSS agonist mode | 360,000 tested, 0.18% active | P34981
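In this calcium-flux screen, cells bearing human TRHR are dye-loaded with fluo-8, baselined for 10 cycles, then exposed to library compounds; positive kinetic calcium responses during the agonist phase mark hits, with TRH as control.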
TRHR enhancer – allosteric enhancers of human TRH receptor; P34981; TRHR cells, fluo-8 calcium fluorescence, EC20 TRH enhancement; enhancement, % at 2 µM; 360,000 tested, 0.66% active; in the data active means enhancement above about 30%
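TRHR-expressing cells loaded with fluo-8 calcium dye were read kinetically (ex 480/em 530) during compound addition, then stimulated with an EC20 of TRH (10 nM final). Enhancement of the Gq-mediated intracellular calcium response was scored.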
D1 antag – antagonists of human D1 dopamine receptor; HEK293 TREx D1 cells, calcium flux, dopamine EC80; active compounds read low; activity change, negative = inhibition, % at 10 µM; 360,000 tested, 3.2% active; AID 504652; in the data active means activity change below about -30%
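HEK293 T-REx cells expressing inducible, force-coupled D1 receptor; no-wash Ca dye, 30–90 min RT. Cmpd → 180 s read at 1 Hz → EC80 DA → 180 s read.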
GRP78 ERSR act – ER stress response induction in glioma; Potency, µM, hits mostly activators; AID 602332; 420,000 tested, 0.02% active; U87-MG GRP78 promoter luciferase reporter, 16 h; active means well fitted activation curve with a large enough effect; further: series mostly up to about 76 µM; nearly all actives have a fitted effect of over 35% in size
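ERSR induction read as luciferase luminescence (Bright-Glo, 10 min at room temperature) in stably transfected human U87-MG glioma cells exposed to compounds for 16 h, using GRP78 as sensor.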
Hits are given with their value; 0 = inactive; ? = inconclusive; - = no result shown; ! = not confirmed by another sample. A selection: hits, their analogues and other compounds. The true share with any hit is near 4%. Unless noted, no stated cut-off is given here; in the data, active means activation above about 30%; inactive means the rest.

SMILES	D1 potentiator	D1 agonist	TRHR agonist	TRHR enhancer	D1 antag	GRP78 ERSR act
Fc1ccc(Nc2ccc(-c3ccc(F)cc3)nn2)cc1	0	0	0	0	-45	0
CC(=O)OCC1OC(C#CC2=CCCCC2)C=CC1OC(C)=O (configuration not stated)	-	-	-	-	-	0
O=C(COc1cc(Cl)c(Cl)cc1Cl)Nc1cccc(O)c1	0	0	0	0	0	0
Cc1ccc(CNS(=O)(=O)c2ccc(C(C)(C)C)cc2)n1C	0	0	0	0	-30.6	0
Cc1ccc2nc(-c3ccc(NC(=O)COC(=O)c4ccco4)cc3)sc2c1	0	0	0	0	0	0
O=C1Nc2ccccc2C(O)(C(=O)NC2CC2)N1c1ccc(Cl)c(Cl)c1 (configuration not stated)	0	0	0	0	0	0
N/C(COc1ncn(-c2ccccc2)n1)=N\S(=O)(=O)c1ccc(Cl)cc1Cl	0	0	0	0	0	0
CCOc1ccc(C(=O)N/N=C(\c2ccccc2)c2ccccn2)cc1	0	0	0	0	-33.4	?
O=C1C2C3C=CC(C3)C2C(=O)N1c1cccc2ccccc12 (configuration not stated)	0	0	0	0	0	0
COc1ccc(NS(=O)(=O)c2cc(NC(=O)c3cc(=O)c4ccccc4o3)ccc2OC)cc1	0	0	0	34	0	0
Cc1cc(C)n2nc(SCC(=O)N/N=C/c3ccccn3)nc2n1	0	0	0	0	-36	0
COc1ccc(OC)c(NC(=O)COC(=O)/C=C/c2ccc(Cl)cc2)c1	0	0	0	0	-33	0
CC(=O)Nc1cccc(OCC(=O)Nc2cccc(S(=O)(=O)N3CCCC3)c2)c1	0	0	0	0	0	0
Nc1c(C(=O)NCc2ccc3c(c2)OCO3)nnn1Cc1ccc(Br)cc1	0	31	0	0	0	0
CCCCN(Cc1cc2cc(C)ccc2[nH]c1=O)C(=O)c1ccccn1	0	0	0	30.3	0	0
COc1ccccc1N(CC(=O)NC1CCCCC1)S(=O)(=O)c1cccs1	0	0	0	0	0	0
CCc1ccc(OCC(=O)Nc2cccc3c2CCCC3)cc1	0	0	0	0	0	0
O=C(c1ccc2c(=O)n(Cc3ccccc3)c(=S)[nH]c2c1)N1CCOCC1	0	0	0	0	0	0
COc1ccccc1NC(=S)N1CC(C)OC(C)C1 (configuration not stated)	0	0	0	0	0	0
O=C(NCc1ccc2c(c1)OCO2)C(=O)NCC1OCCN1S(=O)(=O)c1ccc(Cl)cc1 (configuration not stated)	0	0	0	0	-31	0
Cc1cc(C)c(C)c(S(=O)(=O)N2CCC(C(=O)Nc3ccccc3N3CCOCC3)CC2)c1C	0	0	0	0	0	0
CCn1c2c(c(C)cc1=O)C(=O)CC(C)(C)C2	0	0	0	34	0	0
COc1cccc(C(=O)NCC(=O)OCc2cc(=O)n3c(C)csc3n2)c1	0	0	0	34	0	0
Clc1ccc(CSc2nnc(-c3ccncc3)s2)cc1	0	0	0	0	0	0
Fc1ccc(C2CCNCC2COc2ccc3c(c2)OCO3)cc1 (configuration not stated)	0	38	0	0	0	0
SMILES	D1 potentiator	D1 agonist	TRHR agonist	TRHR enhancer	D1 antag	GRP78 ERSR act
CCCCCCCCCCCCOC(=O)C[N+](C)(C)C	0	43.5	0	0	-34.6	0
COC(=O)Cn1c(=O)c2c(nc3n2CCN3c2cccc(C)c2)n(C)c1=O	0	0	0	0	0	0
COc1cc(OC)c2c(c1Cl)O[C@@]1(C2=O)[C@H](C)CC(=O)C[C@@H]1OC	-	-	-	-	-	0
CCOC(=O)c1c(C)[nH]c(C)c1C(=O)COC(=O)c1cc(OC)c(OC)cc1OC	0	0	0	0	-32	0
O=C(NC1CC(=O)N(c2cccc(F)c2)C1)C(=O)c1c[nH]c2ccccc12 (configuration not stated)	0	0	0	0	0	0
CC(NCc1ccc(-c2ccccc2)cc1)C(O)c1ccccc1 (configuration not stated)	0	200	0	0	0	0
COc1cc2c(cc1OC)C(=O)C(CC1CCN(Cc3ccccc3)CC1)C2 (configuration not stated)	0	0	0	0	0	0
CCCCCCn1c(C(C)O)nc2ccccc21 (configuration not stated)	0	0	0	0	0	0
Clc1ccc(OCCOCCN2CCCCC2)c(Br)c1	0	0	0	0	-45	0
CCc1ccc(C(=O)Cn2ncc(Cl)c(Cl)c2=O)cc1	0	0	0	0	-30.7	0
CCN1CCN(Cc2c(O)ccc3oc(C)c(C(=O)Nc4cccc(C(F)(F)F)c4)c23)CC1	0	50	0	0	0	0
COc1ccc(OC)c(CN2CCCCCC2)c1	0	0	0	0	0	0
CCN1C(=S)N[C@@H](CCc2ccccc2)C(C(=O)OC)=C1C	0	0	0	0	-30.7!	0
CCc1nc2c(OCc3ccc(C(F)(F)F)cc3)cccn2c1N(C)C(=O)c1ccc(OC)cc1	-	-	-	-	-	0
CC1=C(c2ccc(C)c(C)c2)S(=O)(=O)N=C1N1CCC(C(=O)NC(C)Cc2ccco2)CC1 (configuration not stated)	0	0	0	0	-32.2	0
CCOc1ccc(Nc2cc(Nc3ccccc3OCC)nc(C=C(C#N)C#N)n2)cc1	0	0	0	0	0	0
O=C(CSC(=S)N1CCCC1)N1CCN(S(=O)(=O)c2cccc(F)c2)CC1	0	0	0	0	0	0
O=C(Nc1ncc(Cc2cccc(C(F)(F)F)c2)s1)C1CCCO1 (configuration not stated)	0	0	0	0	-40	0
Nc1[nH]n2c(=O)c3c(nc2c1N=Nc1ccc(Cl)cc1)CCCC3	0	0	0	0	-50	0
Cc1cc(C)cc(N2CCCn3c2nc2c3c(=O)n(CC(=O)OCc3ccccc3)c(=O)n2C)c1	0	0	0	0	0	0
Cn1c(C(=O)NN)cc2cc(Oc3ccccc3)ccc21	0	0	0	0	-46	0
Cc1cc(C)nc(-n2nc(C)cc2NC(=O)CNCc2ccccc2)n1	0	0	0	0	0	0
Cc1nc2cc(NC(=O)CS(=O)(=O)c3ccccc3)ccc2s1	0	0	0	0	0	0
CC(=O)NC(NC(=S)Nc1ccc(N=Nc2ccccc2)cc1)C(Cl)(Cl)Cl (configuration not stated)	0	0	0	0	-44	0
C=CCn1c(SCC(=O)Nc2cc(C)on2)nc2sc(CC)cc2c1=O	0	0	0	0	-41.9	0
Cc1nc2scc(-c3cccs3)c2c(=O)[nH]1	0	0	0	0	0	0
Cc1cccc(OCC(=O)N(Cc2ccc(N(C)C)cc2)C2CCS(=O)(=O)C2)c1 (configuration not stated)	0	0	0	0	0	0
